The results in this text go back to PMC7862700, “An all-to-all approach to the identification of sequence-specific readers for epigenetic DNA modifications on cytosine”.

Holding throughout (experiment): DAPPL (digital affinity profiling via proximity ligation, sequencing); 10 mM Tris-HCl pH 7.5, 50 mM NaCl, 1 mM DTT, 4% glycerol, room temperature, 30 min; GST-TFs on glutathione beads, 16-mer random dsDNA library, 0.1% formaldehyde crosslink after washing; high values mean tight binding
The target of experiment [1] is T1, FEV (Homo sapiens, UniProt Q99581 1-238).
T1 sequence: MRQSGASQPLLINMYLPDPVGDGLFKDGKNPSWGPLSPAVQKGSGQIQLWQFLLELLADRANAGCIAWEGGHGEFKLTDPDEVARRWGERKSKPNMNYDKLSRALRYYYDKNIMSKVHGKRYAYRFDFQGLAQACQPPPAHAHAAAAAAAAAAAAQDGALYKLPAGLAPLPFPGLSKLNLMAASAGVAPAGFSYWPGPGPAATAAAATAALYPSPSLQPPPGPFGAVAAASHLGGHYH
As to conditions: protein: recombinant; tags: N-terminal GST; dsDNA, one strand shown. In outline: (§1)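 Pools were built from human transcription factors expressed in yeast as GST fusions, captured on glutathione beads and DNA-barcoded, along with a tag-only sample. Incubation with 200 nmole of a 16-mer random double-stranded DNA library lasted 30 min at room temperature in Tris/NaCl/DTT/glycerol buffer, and was followed by washing, 0.1% formaldehyde crosslinking, proximity ligation, PCR amplification and Illumina NextSeq500 sequencing. Binding signal is the quotient of each hexamer's read frequency for a factor and its frequency for the tag-only sample.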

Experiment [2] addresses ETV5 (Homo sapiens, UniProt P41161 1-510). As to conditions: protein: recombinant; tags: N-terminal GST; dsDNA, one strand shown. In short, it runs like this:
as §1

In experiment [3] the target is HSF1 (Homo sapiens, UniProt Q00613 1-529). As to conditions: protein: recombinant; tags: N-terminal GST; chain copies: 3; dsDNA, one strand shown. In short, it runs like this: as §1
Sequence of HSF1 (Q00613 whole entry): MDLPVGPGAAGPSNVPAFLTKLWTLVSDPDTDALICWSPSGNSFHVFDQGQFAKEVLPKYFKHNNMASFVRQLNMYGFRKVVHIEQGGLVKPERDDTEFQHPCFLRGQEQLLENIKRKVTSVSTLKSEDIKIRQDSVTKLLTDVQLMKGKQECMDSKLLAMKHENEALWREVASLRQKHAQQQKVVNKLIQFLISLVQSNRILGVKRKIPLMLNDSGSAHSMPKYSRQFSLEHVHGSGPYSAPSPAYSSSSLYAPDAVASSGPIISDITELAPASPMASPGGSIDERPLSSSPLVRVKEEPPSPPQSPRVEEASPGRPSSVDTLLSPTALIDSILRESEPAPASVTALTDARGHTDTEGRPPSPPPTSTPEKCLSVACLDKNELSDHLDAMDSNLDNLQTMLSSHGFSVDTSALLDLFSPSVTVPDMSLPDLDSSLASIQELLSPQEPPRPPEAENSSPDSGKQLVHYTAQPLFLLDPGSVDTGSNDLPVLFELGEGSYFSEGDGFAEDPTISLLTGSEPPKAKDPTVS
For experiment [4], the target named is T2, SPIC (Homo sapiens, UniProt Q8N5J4 1-248).
T2 sequence: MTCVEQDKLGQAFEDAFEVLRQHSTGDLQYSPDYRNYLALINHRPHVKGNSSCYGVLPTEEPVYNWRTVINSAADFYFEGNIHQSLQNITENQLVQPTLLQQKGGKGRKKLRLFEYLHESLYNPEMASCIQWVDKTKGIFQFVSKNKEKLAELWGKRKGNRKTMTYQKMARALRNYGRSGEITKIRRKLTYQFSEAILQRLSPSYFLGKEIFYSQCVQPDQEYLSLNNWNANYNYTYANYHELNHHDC
As to conditions: protein: recombinant; tags: N-terminal GST; dsDNA, one strand shown. In outline: as §1

Experiment [5] has as its target ELF4 (Homo sapiens, UniProt Q99607 1-663). As to conditions: protein: recombinant; tags: N-terminal GST; dsDNA, one strand shown. In outline:
as §1

Experiment [6] addresses T3, ELK4 (Homo sapiens, UniProt P28324-2 1-405).
T3 sequence: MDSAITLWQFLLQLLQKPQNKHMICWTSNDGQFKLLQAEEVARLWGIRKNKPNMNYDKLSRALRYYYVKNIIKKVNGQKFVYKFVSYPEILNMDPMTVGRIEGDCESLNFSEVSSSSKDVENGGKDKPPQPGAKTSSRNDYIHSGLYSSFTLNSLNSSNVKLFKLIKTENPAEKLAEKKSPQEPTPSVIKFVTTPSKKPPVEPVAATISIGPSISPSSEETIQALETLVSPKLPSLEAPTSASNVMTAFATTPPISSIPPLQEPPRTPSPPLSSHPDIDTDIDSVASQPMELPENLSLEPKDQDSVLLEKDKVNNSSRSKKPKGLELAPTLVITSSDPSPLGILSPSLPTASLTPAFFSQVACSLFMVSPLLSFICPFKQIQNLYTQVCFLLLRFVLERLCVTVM
As to conditions: protein: recombinant; tags: N-terminal GST; dsDNA, one strand shown. In short, it runs like this:
as §1

The target in experiment [7] is T4, ETV2 (Homo sapiens, UniProt O00321 1-342).
T4 sequence: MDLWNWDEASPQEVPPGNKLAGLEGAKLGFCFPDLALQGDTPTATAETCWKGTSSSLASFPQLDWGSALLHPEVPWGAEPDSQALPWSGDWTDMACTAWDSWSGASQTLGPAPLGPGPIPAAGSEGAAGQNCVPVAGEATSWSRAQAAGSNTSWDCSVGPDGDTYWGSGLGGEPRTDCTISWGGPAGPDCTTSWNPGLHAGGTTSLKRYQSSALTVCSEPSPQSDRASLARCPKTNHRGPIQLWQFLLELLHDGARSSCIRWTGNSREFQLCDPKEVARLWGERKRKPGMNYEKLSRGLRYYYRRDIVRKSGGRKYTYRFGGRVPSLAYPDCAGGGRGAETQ
As to conditions: protein: recombinant; tags: N-terminal GST; dsDNA, one strand shown. In short, it runs like this:
as §1

In experiment [8] the target is T5, ELF3 (Homo sapiens, UniProt P78545 1-371).
T5 sequence: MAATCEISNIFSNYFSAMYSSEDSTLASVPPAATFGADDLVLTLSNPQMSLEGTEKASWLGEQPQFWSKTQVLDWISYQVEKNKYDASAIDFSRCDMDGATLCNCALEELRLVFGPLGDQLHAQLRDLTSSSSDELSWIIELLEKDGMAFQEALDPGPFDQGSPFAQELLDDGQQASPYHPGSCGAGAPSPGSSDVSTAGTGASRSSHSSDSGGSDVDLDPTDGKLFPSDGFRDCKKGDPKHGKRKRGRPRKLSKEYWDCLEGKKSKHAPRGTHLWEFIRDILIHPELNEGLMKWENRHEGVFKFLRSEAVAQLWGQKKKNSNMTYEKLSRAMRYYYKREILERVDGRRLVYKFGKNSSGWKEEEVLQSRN
As to conditions: protein: recombinant; tags: N-terminal GST; dsDNA, one strand shown. In short, it runs like this: as §1

The target of experiment [9] is CRX (Homo sapiens, UniProt O43186 1-299). As to conditions: protein: recombinant; tags: N-terminal GST; dsDNA, one strand shown. In short, it runs like this: as §1
Sequence of CRX (O43186 whole entry): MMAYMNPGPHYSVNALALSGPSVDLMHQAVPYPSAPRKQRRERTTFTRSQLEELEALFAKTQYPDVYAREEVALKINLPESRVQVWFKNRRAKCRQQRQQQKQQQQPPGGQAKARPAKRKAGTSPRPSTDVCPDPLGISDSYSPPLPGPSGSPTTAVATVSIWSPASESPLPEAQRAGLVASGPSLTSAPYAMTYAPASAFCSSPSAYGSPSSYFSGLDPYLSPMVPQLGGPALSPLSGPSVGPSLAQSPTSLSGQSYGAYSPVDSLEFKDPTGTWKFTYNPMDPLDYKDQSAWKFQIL
Experiment [10] addresses ETV1 (Homo sapiens, UniProt P50549 1-477). As to conditions: protein: recombinant; tags: N-terminal GST; dsDNA, one strand shown. In short, it runs like this:
as §1

Experiment [11] deals with T6, ERF (Homo sapiens, UniProt P50548 1-548).
T6 sequence: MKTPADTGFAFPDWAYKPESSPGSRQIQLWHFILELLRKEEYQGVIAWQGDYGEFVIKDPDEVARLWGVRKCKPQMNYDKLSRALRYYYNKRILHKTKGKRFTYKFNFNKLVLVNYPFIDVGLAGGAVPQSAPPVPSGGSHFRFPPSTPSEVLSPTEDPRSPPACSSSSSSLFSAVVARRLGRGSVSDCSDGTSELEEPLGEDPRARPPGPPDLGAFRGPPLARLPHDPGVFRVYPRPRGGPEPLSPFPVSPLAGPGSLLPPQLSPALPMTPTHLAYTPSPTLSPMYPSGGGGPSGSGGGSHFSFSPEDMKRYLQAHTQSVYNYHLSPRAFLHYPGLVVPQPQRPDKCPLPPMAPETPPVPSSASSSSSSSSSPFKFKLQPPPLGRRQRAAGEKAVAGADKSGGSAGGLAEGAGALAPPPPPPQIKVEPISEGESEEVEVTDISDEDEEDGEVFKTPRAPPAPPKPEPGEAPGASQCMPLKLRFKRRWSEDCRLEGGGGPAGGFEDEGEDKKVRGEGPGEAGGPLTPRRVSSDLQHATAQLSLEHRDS
As to conditions: protein: recombinant; tags: N-terminal GST; dsDNA, one strand shown. In short, it runs like this:
as §1

Experiment [12] concerns the target T7, ETV3L (Homo sapiens, UniProt Q6ZN32 1-361).
T7 sequence: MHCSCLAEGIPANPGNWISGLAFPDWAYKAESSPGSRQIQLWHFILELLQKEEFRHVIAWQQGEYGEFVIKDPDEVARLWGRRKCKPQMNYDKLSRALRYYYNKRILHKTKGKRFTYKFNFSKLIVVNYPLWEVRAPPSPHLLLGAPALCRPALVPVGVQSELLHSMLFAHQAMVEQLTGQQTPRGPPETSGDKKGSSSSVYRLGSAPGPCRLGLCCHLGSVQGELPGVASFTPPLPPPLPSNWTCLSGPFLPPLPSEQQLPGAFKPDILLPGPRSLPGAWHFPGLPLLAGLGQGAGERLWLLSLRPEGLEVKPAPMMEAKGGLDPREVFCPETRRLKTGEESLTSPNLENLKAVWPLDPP
As to conditions: protein: recombinant; tags: N-terminal GST; dsDNA, one strand shown. In outline:
as §1

In experiment [13] the target is T8, ETS2 (Homo sapiens, UniProt P15036 1-469).
T8 sequence: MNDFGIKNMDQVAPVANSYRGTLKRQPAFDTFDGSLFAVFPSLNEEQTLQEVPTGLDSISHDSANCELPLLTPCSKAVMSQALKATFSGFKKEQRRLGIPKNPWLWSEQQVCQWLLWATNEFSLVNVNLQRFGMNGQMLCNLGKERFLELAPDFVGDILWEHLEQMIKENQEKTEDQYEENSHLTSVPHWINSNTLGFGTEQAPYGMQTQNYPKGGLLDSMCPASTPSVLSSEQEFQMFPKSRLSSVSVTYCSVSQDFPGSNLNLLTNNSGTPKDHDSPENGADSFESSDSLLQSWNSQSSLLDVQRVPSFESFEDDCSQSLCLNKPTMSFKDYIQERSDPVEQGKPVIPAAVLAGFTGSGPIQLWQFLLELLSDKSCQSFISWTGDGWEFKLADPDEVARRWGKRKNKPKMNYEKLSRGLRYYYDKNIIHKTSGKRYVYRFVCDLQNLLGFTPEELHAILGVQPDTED
As to conditions: protein: recombinant; tags: N-terminal GST; dsDNA, one strand shown. In outline:
as §1

Experiment [14] concerns the target T9, SPDEF (Homo sapiens, UniProt O95238 1-335).
T9 sequence: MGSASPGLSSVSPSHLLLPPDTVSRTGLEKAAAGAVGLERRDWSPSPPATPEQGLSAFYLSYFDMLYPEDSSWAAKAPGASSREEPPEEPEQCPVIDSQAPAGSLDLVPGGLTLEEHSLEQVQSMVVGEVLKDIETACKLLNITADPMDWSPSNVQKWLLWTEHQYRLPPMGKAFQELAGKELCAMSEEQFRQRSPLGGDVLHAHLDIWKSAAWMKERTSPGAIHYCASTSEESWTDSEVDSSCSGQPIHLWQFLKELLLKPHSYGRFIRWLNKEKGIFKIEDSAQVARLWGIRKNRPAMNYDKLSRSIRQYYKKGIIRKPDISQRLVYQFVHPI
As to conditions: protein: recombinant; tags: N-terminal GST; dsDNA, one strand shown. In short, it runs like this: as §1

Experiment [15] has as its target T10, ETV7 (Homo sapiens, UniProt Q9Y603 1-341).
T10 sequence: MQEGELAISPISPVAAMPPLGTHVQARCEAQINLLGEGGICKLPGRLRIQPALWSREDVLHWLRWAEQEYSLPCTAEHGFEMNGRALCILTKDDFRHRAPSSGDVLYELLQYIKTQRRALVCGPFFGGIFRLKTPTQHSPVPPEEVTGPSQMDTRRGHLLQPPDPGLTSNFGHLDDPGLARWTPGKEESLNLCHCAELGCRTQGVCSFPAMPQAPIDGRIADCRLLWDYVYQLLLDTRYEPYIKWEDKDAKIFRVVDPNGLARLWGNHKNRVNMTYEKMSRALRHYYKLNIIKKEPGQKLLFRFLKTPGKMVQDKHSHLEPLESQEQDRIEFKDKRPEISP
As to conditions: protein: recombinant; tags: N-terminal GST; dsDNA, one strand shown. In outline:
as §1

Experiment [16] concerns the target T11, ELF5 (Homo sapiens, UniProt Q9UKW6-2 1-255).
T11 sequence: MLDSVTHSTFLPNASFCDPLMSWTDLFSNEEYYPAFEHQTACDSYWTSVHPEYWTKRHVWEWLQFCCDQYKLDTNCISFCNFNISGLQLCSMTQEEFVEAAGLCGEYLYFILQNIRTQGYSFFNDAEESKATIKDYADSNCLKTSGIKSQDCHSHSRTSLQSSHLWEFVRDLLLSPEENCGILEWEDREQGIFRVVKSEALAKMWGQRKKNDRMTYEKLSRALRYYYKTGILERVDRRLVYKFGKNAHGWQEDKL
As to conditions: protein: recombinant; tags: N-terminal GST; dsDNA, one strand shown. In outline:
as §1

Experiment [17] has as its target T12, ETV3 (Homo sapiens, UniProt P41162-2 1-143).
T12 sequence: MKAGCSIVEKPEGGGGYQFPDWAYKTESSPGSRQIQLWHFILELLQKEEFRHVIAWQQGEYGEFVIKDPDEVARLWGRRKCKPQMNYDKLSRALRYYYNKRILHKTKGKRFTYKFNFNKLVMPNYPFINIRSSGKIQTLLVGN
As to conditions: protein: recombinant; tags: N-terminal GST; dsDNA, one strand shown. In short, it runs like this:
as §1

The target of experiment [18] is ETV6 (Homo sapiens, UniProt P41212 1-452). As to conditions: protein: recombinant; tags: N-terminal GST; dsDNA, one strand shown. In short, it runs like this:
as §1

Sequence of ELF4 (Q99607 whole entry): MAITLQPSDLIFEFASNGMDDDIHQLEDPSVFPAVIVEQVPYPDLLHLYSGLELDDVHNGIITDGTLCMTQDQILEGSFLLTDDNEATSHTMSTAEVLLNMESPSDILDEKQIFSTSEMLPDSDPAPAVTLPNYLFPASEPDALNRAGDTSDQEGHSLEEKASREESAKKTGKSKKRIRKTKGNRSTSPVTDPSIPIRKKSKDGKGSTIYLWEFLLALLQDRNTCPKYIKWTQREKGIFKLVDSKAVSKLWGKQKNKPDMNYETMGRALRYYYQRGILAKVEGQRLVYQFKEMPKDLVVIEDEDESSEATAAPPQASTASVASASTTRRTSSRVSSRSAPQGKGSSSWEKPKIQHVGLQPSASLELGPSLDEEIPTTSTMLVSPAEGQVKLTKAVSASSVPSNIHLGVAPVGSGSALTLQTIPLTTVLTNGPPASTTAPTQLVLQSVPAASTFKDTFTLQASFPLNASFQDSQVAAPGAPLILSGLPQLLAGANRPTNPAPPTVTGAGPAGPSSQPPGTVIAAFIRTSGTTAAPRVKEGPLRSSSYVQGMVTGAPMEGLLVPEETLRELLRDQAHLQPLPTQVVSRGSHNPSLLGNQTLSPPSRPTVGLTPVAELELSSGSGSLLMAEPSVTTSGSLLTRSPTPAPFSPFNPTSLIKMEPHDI
Sequence of ETV6 (P41212 whole entry): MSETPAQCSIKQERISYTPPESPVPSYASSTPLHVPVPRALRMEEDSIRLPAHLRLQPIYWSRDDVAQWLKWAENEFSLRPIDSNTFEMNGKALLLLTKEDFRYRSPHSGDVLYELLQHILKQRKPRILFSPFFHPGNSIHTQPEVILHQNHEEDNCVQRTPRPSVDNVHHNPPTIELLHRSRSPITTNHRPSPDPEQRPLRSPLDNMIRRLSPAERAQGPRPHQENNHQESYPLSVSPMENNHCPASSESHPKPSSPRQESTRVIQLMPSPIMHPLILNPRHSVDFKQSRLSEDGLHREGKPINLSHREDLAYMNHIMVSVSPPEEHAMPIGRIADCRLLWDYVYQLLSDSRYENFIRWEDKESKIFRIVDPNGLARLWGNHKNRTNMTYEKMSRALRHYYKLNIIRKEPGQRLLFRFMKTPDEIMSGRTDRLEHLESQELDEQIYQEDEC
Sequence of ETV5 (P41161 whole entry): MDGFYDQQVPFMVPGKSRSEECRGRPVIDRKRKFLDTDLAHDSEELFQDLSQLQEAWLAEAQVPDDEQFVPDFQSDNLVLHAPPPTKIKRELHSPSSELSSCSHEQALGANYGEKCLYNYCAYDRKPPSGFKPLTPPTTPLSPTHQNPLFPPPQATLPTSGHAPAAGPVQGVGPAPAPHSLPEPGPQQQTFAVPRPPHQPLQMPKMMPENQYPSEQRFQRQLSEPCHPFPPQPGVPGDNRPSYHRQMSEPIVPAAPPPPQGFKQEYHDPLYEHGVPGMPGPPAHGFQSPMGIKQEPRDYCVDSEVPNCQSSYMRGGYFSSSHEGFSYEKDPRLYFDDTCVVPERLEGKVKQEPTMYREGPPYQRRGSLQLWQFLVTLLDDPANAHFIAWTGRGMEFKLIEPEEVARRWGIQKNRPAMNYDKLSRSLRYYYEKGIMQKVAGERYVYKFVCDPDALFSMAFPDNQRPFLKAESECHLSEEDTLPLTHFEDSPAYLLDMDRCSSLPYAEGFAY
Sequence of ETV1 (P50549 whole entry): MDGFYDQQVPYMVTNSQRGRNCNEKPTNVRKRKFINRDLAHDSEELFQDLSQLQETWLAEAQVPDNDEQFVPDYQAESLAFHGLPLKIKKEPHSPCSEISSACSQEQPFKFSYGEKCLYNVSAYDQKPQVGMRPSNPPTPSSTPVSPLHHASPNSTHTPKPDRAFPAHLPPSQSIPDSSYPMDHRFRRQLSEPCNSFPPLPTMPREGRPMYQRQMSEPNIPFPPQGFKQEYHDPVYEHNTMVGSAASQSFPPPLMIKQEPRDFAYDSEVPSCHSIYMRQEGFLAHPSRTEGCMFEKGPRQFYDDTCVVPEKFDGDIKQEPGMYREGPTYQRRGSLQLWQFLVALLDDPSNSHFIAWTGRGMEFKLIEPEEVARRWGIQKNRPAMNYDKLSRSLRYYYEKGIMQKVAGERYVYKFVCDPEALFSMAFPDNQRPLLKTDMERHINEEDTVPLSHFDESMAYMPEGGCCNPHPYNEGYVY

Take TCCGCA: the binding signal in experiment [1] is 1.91 fold enrichment (6-mer frequency, TF over GST control); in experiment [2], 2.24 fold enrichment (6-mer frequency, TF over GST control); in experiment [3] it was 1.21 fold enrichment (6-mer frequency, TF over GST control); in [4], 2.46 fold enrichment (6-mer frequency, TF over GST control); in [5], 1.98 fold enrichment (6-mer frequency, TF over GST control); in experiment [6], 1.76 fold enrichment (6-mer frequency, TF over GST control). Also, the binding signal in experiment [7] was 1.98 fold enrichment (6-mer frequency, TF over GST control); in [8], 2.22 fold enrichment (6-mer frequency, TF over GST control); in [9] it was 1.35 fold enrichment (6-mer frequency, TF over GST control); in experiment [10] it was 2.15 fold enrichment (6-mer frequency, TF over GST control); in experiment [11], 1.95 fold enrichment (6-mer frequency, TF over GST control); in [12], 2.08 fold enrichment (6-mer frequency, TF over GST control). The binding signal is 2.26 fold enrichment (6-mer frequency, TF over GST control) in experiment [13]; 2.24 fold enrichment (6-mer frequency, TF over GST control) in experiment [14]; 1.98 fold enrichment (6-mer frequency, TF over GST control) in [15]; 2.61 fold enrichment (6-mer frequency, TF over GST control) in experiment [16]; 2.27 fold enrichment (6-mer frequency, TF over GST control) in experiment [17]; 2.18 fold enrichment (6-mer frequency, TF over GST control) in experiment [18].
